Bioassay records (PubChem BioAssay)
Pol kappa inh – qHTS for Inhibitors of Polymerase Kappa. purified Pol kappa, fluorescent DNA synthesis assay, 10 min. Potency, µM (highest dose often 107 µM), for inactives: at the highest dose activity, negative = inhibition, usual class: inhibitors. 400,000 tested, 0.53% active. AID 588579, 2011; note: potency is the fitted concentration of half-maximal effect; % is set by controls: 0 for no effect and ±100 for the full control effect
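Fluorescent qHTS in 1536-well format: enzyme (10 nM) and compound sat 15 min at room temperature before 50 nM substrate (final) was added. Signal taken at 0 and 10 min; no-enzyme buffer wells were negative controls.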
Pol beta inh – qHTS Assay for Inhibitors of DNA Polymerase Beta. P06746. Pol beta primer extension/strand displacement, fluorescence kinetic. Potency, µM (top dose mostly 114 µM), for the others: top-dose activity change, negative = inhibition, usual class: inhibitors. 340,000 tested, 1.3% active; note: potency is the fitted concentration of half-maximal effect; % is set by controls: 0 for no effect and ±100 for the full control effect
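Enzyme-only controls used 10 nM Pol beta; buffer lacking enzyme served as negative control. Compound preincubated 15 min, then 50 nM substrate added; 0 and 10 min reads at room temperature.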
POLH inh – qHTS for Inhibitors of Polymerase Eta; AID 588591, 2011; Potency, µM (doses to about 114 µM), for the others: top-dose activity change, negative = inhibition, usual class: inhibitors; DNA polymerase eta (Homo sapiens), Q9Y253; 390,000 tested, 1.2% active; recombinant Pol eta, fluorescent DNA replication assay; note: potency is the fitted concentration of half-maximal effect; % is set by controls: 0 for no effect and ±100 for the full control effect
Target sequence (Q9Y253 whole entry, looked up): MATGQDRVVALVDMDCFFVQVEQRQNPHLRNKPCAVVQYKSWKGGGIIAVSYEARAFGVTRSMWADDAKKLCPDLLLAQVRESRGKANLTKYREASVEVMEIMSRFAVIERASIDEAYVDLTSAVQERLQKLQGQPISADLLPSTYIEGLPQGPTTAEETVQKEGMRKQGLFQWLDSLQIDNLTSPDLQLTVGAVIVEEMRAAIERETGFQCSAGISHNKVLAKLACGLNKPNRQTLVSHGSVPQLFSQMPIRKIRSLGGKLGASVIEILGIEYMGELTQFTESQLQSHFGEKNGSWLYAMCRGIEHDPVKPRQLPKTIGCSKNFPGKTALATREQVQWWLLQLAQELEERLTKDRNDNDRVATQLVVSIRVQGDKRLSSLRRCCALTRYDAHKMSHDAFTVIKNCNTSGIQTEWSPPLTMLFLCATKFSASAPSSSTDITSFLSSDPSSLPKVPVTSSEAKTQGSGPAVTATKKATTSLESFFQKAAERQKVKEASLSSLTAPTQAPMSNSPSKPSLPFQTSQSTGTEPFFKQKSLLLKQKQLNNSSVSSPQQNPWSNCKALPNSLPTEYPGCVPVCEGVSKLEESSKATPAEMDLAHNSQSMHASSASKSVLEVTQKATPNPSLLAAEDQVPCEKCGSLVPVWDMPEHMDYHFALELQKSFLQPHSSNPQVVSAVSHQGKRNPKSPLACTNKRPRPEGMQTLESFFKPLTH
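Pol eta (10 nM) was preincubated with compounds for 15 min at room temperature, after which fluorescent replication substrate (50 nM final) was added to start the reaction. Fluorescence was read kinetically at 0 and 10 min.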
PI5P4K alpha inh – qHTS for Inhibitors of phosphatidylinositol 5-phosphate 4-kinase (PI5P4K). PI5P4Kalpha enzyme, ADP-Glo luminescence, 60 min; stronger effect = lower value. 330,000 tested, 1.2% active. Phosphatidylinositol 5-phosphate 4-kinase type-2 alpha (Homo sapiens), P48426. max response, %; active = max response of -50% or lower; inconclusive = between -30% and -50%; inactive = -30% or higher; note: value at the top dose of about 77 µM; % is set by controls: 0 for no effect and ±100 for the full control effect
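Compounds were pin-transferred onto PI5P4Kalpha and substrate in HEPES pH 7.4 buffer with EGTA, CHAPS and 5% DMSO. ATP (5 microM final) started the reaction, which ran 60 minutes at room temperature before ADP-Glo detection.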
WRN inhibitor – qHTS for Inhibitors of WRN Helicase. Bifunctional 3'-5' exonuclease/ATP-dependent helicase WRN (Homo sapiens), Q14191. 360,000 tested, 0.46% active. WRN helicase unwinding, fluorescent forked duplex, kinetic. Potency, µM (titrated, usually from 114 µM), without a hit: at the highest dose activity change, negative = inhibition, actives largely listed as inhibitors; note: potency is the fitted concentration of half-maximal effect; % is set by controls: 0 for no effect and ±100 for the full control effect; nearly all actives have a fitted effect of over 55% in size
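Fluorescence dequenching readout, ex 525 nm/em 598 nm, kinetic mode: forked duplex DNA (100 nM final) with adjacent fluorophore and quencher unwound by WRN (20 nM final) with 2 mM ATP. Compound preincubation 15 min, room temperature.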
Pol iota inh – qHTS for Inhibitors of Polymerase Iota | DNA polymerase iota (Homo sapiens), Q9UNA4 | Pol iota fluorescent replication assay, 10 min | Potency, µM (titrated, usually from 115 µM), for the others: at the top dose activity, negative = inhibition, most hits filed as inhibitors | 390,000 tested, 1% active; note: potency is the fitted concentration of half-maximal effect
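Fluorescent replication assay read twice, at 0 min and 10 min after adding 50 nM (final) substrate. Enzyme (10 nM) and compounds were first incubated 15 min at room temperature; enzyme-free buffer wells were negative controls.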
Active calls of the source: *; i = inactive; ? = inconclusive; / = no result given; [ ] = another dose, or the depositor's remark. Shown are actives, neighbours in structure and some others; about 2.8% of the full set was active somewhere. Unless noted, calls come from the whole dose curve; as a rule, active = well fitted curve in the direction sought with a large enough effect; inconclusive = small, poorly fitted or top-dose-only effect, or another doubt; inactive = no such curve, though single readings can be large; an effect the other way counts as inactive or inconclusive.

SMILES	Pol kappa inh	Pol beta inh	POLH inh	PI5P4K alpha inh	WRN inhibitor	Pol iota inh
Cc1ccc(C(=O)N2CCN(c3ccc([N+](=O)[O-])cc3)CC2)o1	-4%	89µM*	-20%	0	5%	6%
O=C(O)c1cccc(O)c1O	-2%	/	-23%	-1	-2%	6%
Cc1cc(C(=O)Nc2cccc([N+](=O)[O-])c2C)cs1	-1%	7%	4%	-2	-4%	-11%
CCOc1ccc2oc(C(=O)NNC(=O)c3ccccc3O)c(C)c2c1	-23%	/	79µM*	-13	1%[11.6 µM]	?
NC(=O)[C@@H]1CCCNc2c(I)cc([N+](=O)[O-])cc2C(=O)N[C@@H](CO)C(=O)N[C@@H](Cc2ccc(O)cc2)C(=O)N1	12%	-12%	-3%	-7	-8%	-5%
CCOC(=O)c1c(N)n(-c2ccc(N)cc2)c2nc3ccccc3nc12	2%[60.1 µM]	?	-7%	-18	-7%	79µM*
Fc1ccc(Br)cc1C1C=C(c2ccc(Br)s2)Nc2ncnn21 (stereo unspecified)	-9%	10µM*	28µM*	-16	-33%	?
O=C(Nc1ccc(O)cc1C(=O)O)c1ccc2c(c1)C(=O)N(Cc1ccco1)C2=O	-28%	?	40µM*	/	?	?
Nc1ncc(Br)cc1N=Cc1ccccc1	-28%	40µM*	-24%	-17	?	10µM*
CCn1c(SCC(=O)N/N=C/C(C)=C\c2ccco2)nnc1-c1ccccc1	?	28µM*	?	-23	-5%[11.6 µM]	45µM*
CCn1c(NN)nc2sc3c(c2c1=O)CCC3	-3%	-22%	?	-59*	-14%	-31%
O=[N+]([O-])c1ccc2c(c1)-c1ccccc1C2O (stereo unspecified)	/	/	-19%	-69*	5%	/
O=C(CN1C(=O)S/C(=C\c2cccs2)C1=O)Nc1ccc(O)c(C(=O)O)c1	-2%	?	-16%	-58*	-8%[57.1 µM]	8%
COc1cc(/C=C2/C(=N)N3C=CSC3=NC2=O)ccc1OCCOc1ccc(NC(C)=O)cc1	-15%	32%	-3%	-2	-22%[57.1 µM]	70%
C=C(CN(C)C)C(=O)c1cc(OC)c(OC)cc1OC	-8%	/	-7%	3	?	-3%
O=C1N=C(N2CCOCC2)S/C1=C\c1ccc(OS(=O)(=O)c2ccccc2)cc1	2%[60.1 µM]	11%	-12%	3	-11%	14%
Cc1nc(SCC(=O)NCc2ccco2)c2c3c(sc2n1)CCCC3	-22%	6%	?	-15	-12%	3%
COc1cccc2c1Oc1ncccc1N(C(=O)CCC(=O)NCc1cccc(C)c1)C2	-45%	27%	-7%	-2	-6%[11.6 µM]	40µM*
COC(=O)c1ccc(=O)n(Cc2ccc3c(c2)OCO3)c1	2%	24%	-13%	-5	-1%	-1%
O=C(Cn1ccn(-c2ccc(F)c(F)c2)c(=O)c1=O)Nc1ccccc1F	-12%	-21%	-9%	/	/	350%
Cc1cccc(N2CCN(C(=O)CCS(=O)(=O)c3ccc(Br)cc3)CC2C)c1 (stereo unspecified)	89µM*	25µM*	?	-19	?	45µM*
Cn1c(SCC(=O)NCc2ccco2)nnc1-c1ccc(S(=O)(=O)N2CCOCC2)cc1	-24%	?	?	/	-27%	100µM*
CC(=O)NC1=NC(=O)/C(=C/c2cc(C)n(-c3ccc(NC(C)=O)cc3)c2C)S1	-18%	10%	-3%	3	-22%	-8%
O=C(CN(c1ccccc1)S(=O)(=O)c1ccccc1)NCCSCc1ccco1	79µM*	56µM*	?	?	-12%[11.6 µM]	?
O=C(CCC1N=C2c3ccccc3N=C(SCc3cccc(F)c3)N2C1=O)NCc1ccc(F)cc1 (stereo unspecified)	-4%[60.1 µM]	2%	-11%	/	/	-15%
SMILES	Pol kappa inh	Pol beta inh	POLH inh	PI5P4K alpha inh	WRN inhibitor	Pol iota inh
CCOC(=O)C(C)C(C)=O (stereo unspecified)	?	/	?	7	16µM*	i
Cc1cccc(C(=O)N2CCc3cc(CNC(=O)CCc4ccccc4)ccc32)c1	-6%[60.1 µM]	-3%	6%	/	/	4%
CCOC(=S)SSC(=S)OCC	1%[19.4 µM]	/	/	/	/	/
O=C(O)c1cc(-c2ccc(/C=N/N3C(=O)C4C5C=CC(C6CC56)C4C3=O)o2)ccc1Cl (stereo unspecified)	-8%	40µM*	?	-16	-1%[11.6 µM]	34%
N=C1C2=C3Sc4ccccc4N3CCCC2=NN1c1cccc(S(=O)(=O)O)c1	-6%	-1%	?	-53*	?	?
N#CCCCc1cn(-c2nc3ccccc3s2)nn1	/	/	/	0	3%	/
O=C(CCc1nc2sc3c(c2c(=O)[nH]1)CCCC3)N1CCN(c2ccccc2)CC1	?	/	79µM*	?	-2%[11.6 µM]	45µM*
COc1ccc(C2=C(C)C(=O)N(Cc3ccc(C(=O)NCc4cccc(C)c4)cc3)S2(=O)=O)cc1	-20%	6%	/	/	/	12%
CCOc1ccc(CCNC(=O)CCc2cn(Cc3ccc(F)cc3)c3ccccc23)cc1	-8%	-17%	-11%	/	/	2%
O=C(O)c1cccc(-n2sc3ccccc3c2=O)c1	-7%	/	-15%	-103*	-26%[11.6 µM]	?
CCOc1ccc(N2CC(C(=O)N3CCN(c4ccccn4)CC3)CC2=O)cc1 (stereo unspecified)	-9%	/	2%	1	-23%	10%
CC1CC(C)CN(CCCNC(=O)c2ccc3c(c2)ncn3C2CCCC2)C1 (stereo unspecified)	3%	0%	3%	5	-2%	-3%
CCCCCCCCCCCCC/C=C/[C@@H](O)[C@H](CO)NCCCCCCCC	-6%[19.4 µM]	/	/	/	/	/
COc1cc(OC)cc(C(=O)N[C@H](C(=O)OCC(=O)Nc2sccc2C#N)C(C)C)c1	?	?	50µM*	?	-5%[11.6 µM]	?
CCN(C(=O)COC(=O)c1cc2c(s1)CCCC2)c1c(N)n(Cc2ccccc2)c(=O)[nH]c1=O	-33%	/	?	?	-17%	45µM*
CC(C(=O)NCc1ccco1)n1cc([N+](=O)[O-])cn1 (stereo unspecified)	-9%	5%	-4%	-3	1%	58%
Cc1ccc(-c2cc(C(=O)N/N=C/c3c[nH]c4ccccc34)n[nH]2)o1	?	28µM*	-15%	-23	-15%	?
CCOC(=O)N1CCN(S(=O)(=O)c2ccc3c4c(cccc24)C(=O)N3)CC1	0%	2%	-19%	-5	0%	123%
CCCCC(=O)Nc1sc2c(c1-c1nc3ccccc3s1)CCN(C(C)=O)C2	/	-2%	/	/	/	/
